Test results from PubChem BioAssay AID1159580 (chemical genetic matrix, 2015).
Where “and” joins values, the source holds several entries; their conditions need not be identical. Equal values may be shown once. In all, about 5,500 compounds went through this assay and about 2,000 (36%) were called active. Inconclusive results (about 18%) are left out. Cut-off read from the data, not from the text of the source: active = normalized growth mostly below about 0.91 (no sharp cut-off); inconclusive = no clear call, values can overlap the other calls; inactive = mostly above about 0.92. The list shows a part of the results.

Assay: chemical genetic growth profiling, strain panel (AID 1159580);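 note: tested at 20 µM; growth read once vehicle control cultures reached saturation at 30 °C; 1 = growth at the plate median or of vehicle wells; lower values mean less growth of the strain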
Details: growth OD

Measured: normalized growth

O=C1CCC(N2C(=O)c3ccccc3C2=O)C(=O)N1 (stereo unspecified)
inactive: S. cerevisiae deletion strains, locus YJR075W, strain HOC1, stronger effect = lower value 0.972 and 1.02 | S. cerevisiae deletion strains, locus YKL009W, strain mrt4, stronger effect = lower value 1.03 | S. cerevisiae deletion strains, locus YKL068W, stronger effect = lower value 0.997 | S. cerevisiae deletion strains, locus YKL085W, strain MDH1 (second series), stronger effect = lower value 1.03 | S. cerevisiae deletion strains, locus YKL085W, strain MDH1, stronger effect = lower value 1.03 | S. cerevisiae deletion strains, locus YKL160W, strain elf1, stronger effect = lower value 1 | S. cerevisiae deletion strains, locus YKL190W, strain CNB1, stronger effect = lower value 1.02 | S. cerevisiae deletion strains, locus YKR001C, strain vps1, stronger effect = lower value 0.969 | S. cerevisiae deletion strains, locus YKR026C, strain gcn3, stronger effect = lower value 1.02 | S. cerevisiae deletion strains, locus YKR091W, strain srl3, stronger effect = lower value 1.02 | S. cerevisiae deletion strains, locus YLL001W, strain dnm1, stronger effect = lower value 1.04 | S. cerevisiae deletion strains, locus YLL026W, stronger effect = lower value 1.01 | S. cerevisiae deletion strains, locus YLL041C, strain sdh2, stronger effect = lower value 1.03 | S. cerevisiae deletion strains, locus YLR027C, strain aat2, stronger effect = lower value 1 | S. cerevisiae deletion strains, locus YLR039C, strain RIC1, stronger effect = lower value 1.03 | S. cerevisiae deletion strains, locus YLR058C, strain SHM2, stronger effect = lower value 1.01 | S. cerevisiae deletion strains, locus YLR102C, strain apc9, stronger effect = lower value 0.991 | S. cerevisiae deletion strains, locus YLR113W, strain HOG1, stronger effect = lower value 0.971 | S. cerevisiae deletion strains, locus YLR221C, strain rsa3, stronger effect = lower value 1.03 | S. cerevisiae deletion strains, locus YLR258W, strain gsy2, stronger effect = lower value 1.02 | S. cerevisiae deletion strains, locus YLR262C, strain YPT6 (second series), stronger effect = lower value 1.02 | S. cerevisiae deletion strains, locus YLR262C, strain YPT6, stronger effect = lower value 1.05 | S. cerevisiae deletion strains, locus YLR268W, strain sec22, stronger effect = lower value 0.985 | S. cerevisiae deletion strains, locus YLR320W, strain mms22, stronger effect = lower value 1.03 | S. cerevisiae deletion strains, locus YLR330W, strain CHS5, stronger effect = lower value 1 | S. cerevisiae deletion strains, locus YLR342W, strain FKS1 (second series), stronger effect = lower value 0.991 | S. cerevisiae deletion strains, locus YLR342W, strain FKS1, stronger effect = lower value 1.01 | S. cerevisiae deletion strains, locus YLR357W, strain rsc2, stronger effect = lower value 0.997 | S. cerevisiae deletion strains, locus YLR370C, strain arc18, stronger effect = lower value 1.03 | S. cerevisiae deletion strains, locus YLR371W, strain rom2, stronger effect = lower value 0.983 | S. cerevisiae deletion strains, locus YLR384C, strain iki3, stronger effect = lower value 1.03 | S. cerevisiae deletion strains, locus YLR418C, strain cdc73, stronger effect = lower value 0.977 | S. cerevisiae deletion strains, locus YML016C, strain PPZ1, stronger effect = lower value 1.01 | S. cerevisiae deletion strains, locus YML032C, strain rad52, stronger effect = lower value 0.979 | S. cerevisiae deletion strains, locus YML120C, strain ndi1, stronger effect = lower value 1.04 | S. cerevisiae deletion strains, locus YML124C, strain tub3, stronger effect = lower value 0.988 | S. cerevisiae deletion strains, locus YMR058W, strain fet3, stronger effect = lower value 1.02 | S. cerevisiae deletion strains, locus YMR078C, strain ctf18, stronger effect = lower value 0.998 | S. cerevisiae deletion strains, locus YMR125W, strain sto1, stronger effect = lower value 1.01 | S. cerevisiae deletion strains, locus YMR129W, stronger effect = lower value 1.02 | S. cerevisiae deletion strains, locus YMR205C, strain PFK2, stronger effect = lower value 1.01 | S. cerevisiae deletion strains, locus YMR223W, strain ubp8, stronger effect = lower value 0.981 | S. cerevisiae deletion strains, locus YMR231W, strain pep5, stronger effect = lower value 1.01 | S. cerevisiae deletion strains, locus YMR263W, strain SAP30, stronger effect = lower value 1.02 and 1 | S. cerevisiae deletion strains, locus YMR307W, strain GAS1, stronger effect = lower value 1.01 and 0.996 | S. cerevisiae deletion strains, locus YNL067W, strain RPL9B, stronger effect = lower value 1.02 | S. cerevisiae deletion strains, locus YNL071W, strain lat1, stronger effect = lower value 1.03 | S. cerevisiae deletion strains, locus YNL128W, strain TEP1, stronger effect = lower value 1.02 | S. cerevisiae deletion strains, locus YNL153C, strain GIM3, stronger effect = lower value 1.02 | S. cerevisiae deletion strains, locus YNL175C, strain NOP13, stronger effect = lower value 0.997 | S. cerevisiae deletion strains, locus YNL183C, strain NPR1, stronger effect = lower value 0.927 | S. cerevisiae deletion strains, locus YNL197C, strain WHI3, stronger effect = lower value 0.986 | S. cerevisiae deletion strains, locus YNL209W, strain ssb2, stronger effect = lower value 1.02 | S. cerevisiae deletion strains, locus YNL224C, strain SQS1, stronger effect = lower value 0.991 | S. cerevisiae deletion strains, locus YNL233W, strain BNI4, stronger effect = lower value 1.02 | S. cerevisiae deletion strains, locus YNL248C, strain rpa49, stronger effect = lower value 0.957 | S. cerevisiae deletion strains, locus YNL250W, strain rad50, stronger effect = lower value 1 | S. cerevisiae deletion strains, locus YNL271C, strain bni1, stronger effect = lower value 0.986 | S. cerevisiae deletion strains, locus YNL298W, strain CLA4, stronger effect = lower value 1 | S. cerevisiae deletion strains, locus YNL307C, strain MCK1, stronger effect = lower value 0.987 | S. cerevisiae deletion strains, locus YNL322C, strain KRE1 (second series), stronger effect = lower value 1.02 | S. cerevisiae deletion strains, locus YNL322C, strain KRE1, stronger effect = lower value 1.01 | S. cerevisiae deletion strains, locus YNR049C, strain mso1, stronger effect = lower value 1.01 | S. cerevisiae deletion strains, locus YNR052C, strain pop2, stronger effect = lower value 0.991 | S. cerevisiae deletion strains, locus YOL006C, strain TOP1, stronger effect = lower value 1.01 | S. cerevisiae deletion strains, locus YOL012C, strain htz1 0.819 | S. cerevisiae deletion strains, locus YOL147C, strain pex11, stronger effect = lower value 0.989 | S. cerevisiae deletion strains, locus YOR001W, strain rrp6, stronger effect = lower value 1.01 | S. cerevisiae deletion strains, locus YOR061W, strain CKA2, stronger effect = lower value 1.02 | S. cerevisiae deletion strains, locus YOR069W, strain VPS5, stronger effect = lower value 1.01 | S. cerevisiae deletion strains, locus YOR070C, strain gyp1, stronger effect = lower value 1.02 | S. cerevisiae deletion strains, locus YOR080W, strain dia2, stronger effect = lower value 1.02 | S. cerevisiae deletion strains, locus YOR083W, strain WHI5 (second series), stronger effect = lower value 1.01 | S. cerevisiae deletion strains, locus YOR083W, strain WHI5, stronger effect = lower value 1.01 | S. cerevisiae deletion strains, locus YOR106W, strain vam3, stronger effect = lower value 1.01 | S. cerevisiae deletion strains, locus YOR136W, strain idh2, stronger effect = lower value 0.981 | S. cerevisiae deletion strains, locus YOR144C, strain elg1, stronger effect = lower value 0.998 | S. cerevisiae deletion strains, locus YOR184W, strain ser1, stronger effect = lower value 0.981 | S. cerevisiae deletion strains, locus YOR231W, strain MKK1, stronger effect = lower value 0.976 | S. cerevisiae deletion strains, locus YOR265W, strain rbl2, stronger effect = lower value 1.01 | S. cerevisiae deletion strains, locus YOR270C, strain vph1, stronger effect = lower value 1.04 | S. cerevisiae deletion strains, locus YOR290C, strain snf2, stronger effect = lower value 1.01 | S. cerevisiae deletion strains, locus YOR316C, strain cot1, stronger effect = lower value 0.997 | S. cerevisiae deletion strains, locus YPL051W, strain arl3, stronger effect = lower value 1 | S. cerevisiae deletion strains, locus YPL055C, strain LGE1, stronger effect = lower value 1.05 | S. cerevisiae deletion strains, locus YPL078C, strain atp4, stronger effect = lower value 1.01 | S. cerevisiae deletion strains, locus YPL106C, strain sse1, stronger effect = lower value 1.03 | S. cerevisiae deletion strains, locus YPL240C, strain hsp82, stronger effect = lower value 1.02 | S. cerevisiae deletion strains, locus YPL241C, strain CIN2, stronger effect = lower value 1.01 | S. cerevisiae deletion strains, locus YPL256C, strain CLN2, stronger effect = lower value 0.968 | S. cerevisiae deletion strains, locus YPR119W, strain clb2, stronger effect = lower value 0.979 | S. cerevisiae deletion strains, locus YPR141C, strain kar3, stronger effect = lower value 0.988 | S. cerevisiae deletion strains, locus YPR163C, strain tif3, stronger effect = lower value 0.998 | S. cerevisiae deletion strains, locus YPR167C, strain met16, stronger effect = lower value 0.99 | S. cerevisiae deletion strains, strain wtn01, stronger effect = lower value 0.983 | S. cerevisiae strains, strain wild type, stronger effect = lower value 1.01
